Test results taken from publication PMC4336329 (PLoS ONE, 2015).
In all, about 310,000 compounds went through this assay and about 14,000 (4.5%) showed an effect of 50% or more. The effect is printed as a negative number. The sample holds strong results, similar compounds and a random draw of the others, so the mix is not that of the screen.

Target: human ether-à-go-go-related gene (hERG) potassium channel (human, UniProt Q12809)
Assay: primary screen, population patch clamp on CHO cells stably expressing hERG; higher = less effect of the substance
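Further: peak tail current of the secondary pulse compared with the same well before compound.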

human ether-à-go-go-related gene (hERG) potassium channel, sequence (Q12809 whole entry, looked up): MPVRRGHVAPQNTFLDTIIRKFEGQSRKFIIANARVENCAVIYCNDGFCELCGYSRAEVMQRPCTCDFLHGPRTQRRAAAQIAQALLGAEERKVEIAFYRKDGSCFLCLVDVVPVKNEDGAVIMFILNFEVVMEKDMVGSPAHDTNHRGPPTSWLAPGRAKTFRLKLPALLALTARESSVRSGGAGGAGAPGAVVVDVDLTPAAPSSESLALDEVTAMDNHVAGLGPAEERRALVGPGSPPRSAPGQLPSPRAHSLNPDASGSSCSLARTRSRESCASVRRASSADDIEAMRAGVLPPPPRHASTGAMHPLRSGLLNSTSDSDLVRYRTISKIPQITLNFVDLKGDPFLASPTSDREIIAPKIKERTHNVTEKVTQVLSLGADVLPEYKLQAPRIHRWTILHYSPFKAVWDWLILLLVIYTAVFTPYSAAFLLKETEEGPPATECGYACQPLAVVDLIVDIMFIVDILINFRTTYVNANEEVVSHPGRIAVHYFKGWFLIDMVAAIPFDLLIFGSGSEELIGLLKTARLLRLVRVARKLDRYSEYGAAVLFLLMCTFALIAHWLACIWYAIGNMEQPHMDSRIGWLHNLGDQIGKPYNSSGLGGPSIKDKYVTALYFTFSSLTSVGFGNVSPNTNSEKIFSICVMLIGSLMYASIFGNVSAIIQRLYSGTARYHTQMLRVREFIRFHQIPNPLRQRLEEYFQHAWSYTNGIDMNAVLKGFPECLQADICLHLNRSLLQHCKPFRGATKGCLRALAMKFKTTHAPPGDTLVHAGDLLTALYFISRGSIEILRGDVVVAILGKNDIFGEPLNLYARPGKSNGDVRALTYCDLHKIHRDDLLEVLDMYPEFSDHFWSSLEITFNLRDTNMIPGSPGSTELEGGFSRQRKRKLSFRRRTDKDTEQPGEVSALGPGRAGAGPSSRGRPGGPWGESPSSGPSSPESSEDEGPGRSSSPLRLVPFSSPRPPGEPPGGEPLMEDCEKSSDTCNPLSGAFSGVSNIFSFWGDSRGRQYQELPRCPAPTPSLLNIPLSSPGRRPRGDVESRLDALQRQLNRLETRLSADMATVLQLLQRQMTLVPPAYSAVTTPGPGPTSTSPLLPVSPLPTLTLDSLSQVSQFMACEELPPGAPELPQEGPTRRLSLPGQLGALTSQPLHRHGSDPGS

SMILES	hERG current change (%, negative = inhibition) at 10uM
C#CCOCCOCCOCCNc1nc(N2CCN(C(=O)[C@H](Cc3ccc(O)cc3)n3cc([C@@H](N)C(C)CC)nn3)CC2)nc(N2CCN(C(=O)[C@H](CCCCN)n3cc([C@@H](N)CC(C)C)nn3)CC2)n1.Cl (some centres unmarked)	6.05%
CCc1ccccc1N1C(=O)C2CC=CCC2C1=O (centres unmarked)	-6.41%
CCOC(=O)C1(CCc2ccccc2)CCN(C(=O)CCn2cncn2)CC1	-63.2%
O=C(Nc1ccc(F)cc1F)N1CCN(CCc2ccccc2)CC1	-15.6%
Cc1ccccc1-n1cnnc1SCC(=O)N1CCN(c2ccccc2)CC1	-57.7%
O.Oc1cc(O)c2c(c1)O[C@H](c1ccc(O)c(O)c1)[C@@H](O)C2	17.4%
Cc1c(NC(=O)CN2CCC(C(N)=O)CC2)cccc1[N+](=O)[O-]	26.4%
Cc1ccccc1C(=O)N1CCN(c2ncnc3c2cnn3-c2ccccc2)CC1	-9.76%
CCOC(CNC(=O)c1ccc2nc(N3CCC(C)CC3)sc2c1)OCC	10.6%
COc1cccc(N2CCN(C(=O)C3CCCN(c4ncnc5c4nc4n5CCCCC4)C3)CC2)c1 (centres unmarked)	-81.7%
Cc1cccc(N2CCN(C(=O)CCCSc3nc4ccccc4[nH]3)CC2)c1C	-17.4%
COCCNC(=S)N1CCN(c2ccc(Cl)cc2)CC1	-12.9%
CCCC(O)(CCC)C(=O)NNc1ccccc1	12.4%
COc1ccc(CCNC(=O)C2CCN(S(=O)(=O)c3ccc(-n4cnnn4)cc3)CC2)cc1OC	-13%
Cc1ccccc1C(=O)Oc1cccc(Nc2ncnc3ccccc23)c1	-3.38%
COc1ccc(OCc2cccc(C(=O)Nn3cc([N+](=O)[O-])cn3)c2)cc1	-15.6%
CCOc1cccc(OCCCCn2ccnc2)c1	-9.04%
Cc1nc(SCC(=O)Nc2cccc(Cl)c2)n[nH]1	6.87%
N#Cc1nc(-c2cccc(Cl)c2)oc1N1CCC(C(N)=O)CC1	0.912%
Brc1ccc2c(c1)OCCOCCOCCOCCOCCO2	-76.4%
CCOc1ccc(OCCN2CCCCC2)cc1.O=C(O)C(=O)O	-21.7%
C=C1C(=O)O[C@@H]2C[C@@H](C)[C@H]3C=CC(=O)[C@]3(O)C[C@@H]12	19.3%

SMILES	hERG current change (%, negative = inhibition) at 10uM
CCOC(=O)N1CCN(C(=O)c2cc3c(s2)-c2c(C)cccc2OC3)CC1	-15.5%
CC1(C)CC(=O)c2ccc(O)cc2O1	4.03%
Cc1cccc(C(=O)NC(=S)N2CCN(c3ccc([N+](=O)[O-])cc3)CC2)c1	-2.77%
COc1cccc(NC(=O)Cc2ccccc2)c1	-3.98%
COc1ccccc1-c1cc(C(=O)N2CCCC2)no1	-8.67%
COc1ccc(Cl)cc1C(=O)Nc1ccccc1N1CCN(C(=O)C(C)C)CC1	-74%
CN1C(=O)S/C(=C/c2cccnc2)C1=O	-0.904%
CCn1c(NCc2cccs2)nc2ccccc21	-12.2%
CCN(CC(=O)NC1CCS(=O)(=O)C1)S(=O)(=O)c1ccccc1 (centres unmarked)	7.7%
Cc1[nH]n(-c2ccc([N+](=O)[O-])cc2)c(=O)c1C=NCCc1ccc(S(N)(=O)=O)cc1	10.7%
O=C(c1ccc([N+](=O)[O-])cc1)N(Cc1cccs1)C1CCS(=O)(=O)C1 (centres unmarked)	-50%
COc1ccc2c(c1)c(C(=O)N/N=C/c1cccc(Br)c1)c(C)n2C	-15.9%
O=C1OC2(c3ccccc3)C3CCCC2C13	11.1%
CCOC(=O)c1cc2c(s1)-c1c(C)cccc1OC2	7.36%
COc1ccccc1C1CCN(Cc2ccc(Cl)c(Cl)c2)CC1	12.3%
C/C(=N/NC(=O)c1ccn(C)n1)c1ccncc1	13.2%
COCC1CCN(Cc2cn[nH]c2-c2cc(OC)c(OC)c(OC)c2)CC1	-38.1%
O=C1NC(=O)C(CCc2ccncc2)(CCc2ccncc2)C(=O)N1CCc1ccccc1	-71.7%
CN(Cc1ccccc1)S(=O)(=O)c1ccc(OCC(=O)NCc2ccncc2)cc1	-53.6%
C/C(=N/NC(=O)c1ccco1)c1cccc(NC(=O)c2ccc(C)s2)c1	1.1%
CCc1nc(SCC(=O)N2c3ccccc3CC2C)c2c(C)c(C)sc2n1 (centres unmarked)	-5.78%
Cc1cccc(N2CCN(Cc3nc(-c4cccc(Cl)c4)oc3C)CC2)n1	-21%

SMILES	hERG current change (%, negative = inhibition) at 10uM
O=C(C1CCCN(S(=O)(=O)c2ccc(Br)s2)C1)N1CCN(c2ccccc2)CC1 (centres unmarked)	-63.8%
Cc1ccc(C(=O)N(C)CCOc2ccccc2)cc1S(=O)(=O)N1CCCCC1	-51.4%
CC(NS(=O)(=O)OCC(Cl)(Cl)Cl)c1ccccc1 (centres unmarked)	9.74%
COc1ccc(N2C(=O)NC(=O)C(CCc3ccncc3)(CCc3ccncc3)C2=O)cc1	-23.6%
Cc1cccc(OCC(=O)Nc2nnc(-c3ccco3)s2)c1	-1.94%
CCOC(=O)C1(CC2CC2)CCN(Cc2cnc(N(C)C)s2)CC1	-22.1%
CCn1c(SCC(=O)Nc2c(C)n(C)n(-c3ccccc3)c2=O)nc2c1c(=O)n(C)c(=O)n2C	18.2%
CC(C)Oc1ccc(C2CC(=O)N(Nc3ccc([N+](=O)[O-])cc3[N+](=O)[O-])C2=O)cc1 (centres unmarked)	-15.6%
Cc1cc(C)c2sc(N(CCCN(C)C)C(=O)c3ccc(S(=O)(=O)N(C)Cc4ccccc4)cc3)nc2c1.Cl	-13.5%
O=C(CNS(=O)(=O)c1ccc(Cl)cc1)NNC(=O)c1cccnc1	20.7%
COCCNC(=O)Cn1cc2c(n1)CCC(C)C2 (centres unmarked)	21.2%
O=C(NCc1ccc(Cl)cc1)C1CCN(S(=O)(=O)c2cccs2)CC1	-3.7%
CN(C)C(=O)CSc1nc2ccccc2c(=O)[nH]1	22%
CCCC(=O)N1CCN(c2nnc(-c3ccccc3)c3ccccc23)CC1	-45.4%
CCOC(=O)N1CCN(C(=O)Nc2ccc(Cl)cc2)CC1	-11.4%
COc1ccc(-n2cc(CNC3CCN(C)CC3)c(-c3cccc(F)c3)n2)cc1	-77.5%
O=C(N/N=C/c1cccnc1)c1ccccc1Cl	14.2%
O=C(NCc1cccnc1)Nc1cccc(F)c1	7.53%
C#CCOCCOCCOCCNc1nc(N2CCN(C(=O)[C@H]([C@@H](C)CC)n3cc([C@@H](N)CO)nn3)CC2)nc(N2CCN(C(=O)[C@H]([C@@H](C)CC)n3cc([C@@H](N)CC(C)C)nn3)CC2)n1.Cl	7.34%
Cc1ccc(C)n1NC(=O)c1ccco1	14.8%
CC1CCN(S(=O)(=O)c2ccc3c(c2)N(CC(=O)NCCN2C(C)CCCC2C)C(=O)CS3)CC1 (centres unmarked)	-52.7%
O=C(O)CCCC(=O)Nc1ccc(Oc2cccc(C(F)(F)F)c2)nc1	19.4%

SMILES	hERG current change (%, negative = inhibition) at 10uM
COc1ccc(Cl)cc1C(=O)NC(=S)Nc1ccccc1N1CCOCC1	10.2%
CC1CCCN(Cc2nc3c(c(=O)n(C)c(=O)n3C)n2Cc2c(F)cccc2Cl)C1 (centres unmarked)	-1.45%
Cc1occc1C(=O)N1CCN(S(C)(=O)=O)CC1	7.58%
COCCCN1C(=O)c2ccccc2C1C(=O)NC1CCCCCC1 (centres unmarked)	-2.83%
Cc1nnc(SCC(=O)NC2CCCc3ccccc32)n1-c1ccccc1 (centres unmarked)	-0.602%
CCOC(=O)C1CCN(C(=O)CNC(=O)c2nn(-c3ccc(OC)cc3)c(=O)c3ccccc23)CC1	-9.73%
CCCCCN(C(=O)CCC(=O)OCC(=O)c1ccc(C(C)CC)cc1)c1c(N)n(CCCC)c(=O)[nH]c1=O (centres unmarked)	8.1%
CCOC(=O)C1CCN(C/C=C/c2ccccc2[N+](=O)[O-])CC1	-70.2%
Cc1ccc(CONC(=O)c2ccc(OC(F)F)cc2)cc1	-30.9%
COc1ccc(CCN(C)Cc2cccc3ccccc23)cc1OC	-73.8%
O=C(CN1CCN(S(=O)(=O)c2ccc(Cl)cc2)CC1)Nc1ccc2c(c1)OCO2	-65%
Cc1ccccc1N1CCN(Cc2cccc(C(=O)O)c2)CC1.Cl	1.27%
CCNC(=S)NNC(=O)c1nn(C)c(C)c1Cl	19%
COc1cc(CNc2ccccc2SC)ccc1O	12.8%
CCOC(=O)Nc1ccc(C(=O)/C=C/c2ccccc2)cc1	-7.78%
CCOC(=O)c1nn(-c2ccc(C)cc2)c(C)c1C(C)=O	4.57%
Cc1ccc(C)c(S(=O)(=O)N2CCN(C(=O)C3CCN(C(=O)c4ccc(F)cc4)CC3)CC2)c1	-30.6%
O=S(=O)(NC1CCCC1)c1cc(F)ccc1F	-8.75%
CCCCn1nc(NC(=O)CC)c2cc3cc(OC)ccc3nc21	-11.2%
CCOC(=O)C1CCN(C(=O)CN(c2ccc(OC)c(OC)c2)S(=O)(=O)c2ccccc2)CC1	-14.7%
